“And” between values parts separate entries of the source, which are not always exact repeats. Equal values may be shown once. Inconclusive results are not listed. The source made the active and inactive calls. Unless noted, the call rests on the fitted dose curve; in most records, active means well fitted curve in the direction sought with a large enough effect; inconclusive means small, poorly fitted or top-dose-only effect, or another doubt; inactive means no such curve, though single readings can be large; an effect the other way counts as inactive or inconclusive.
Assays:
[1] = qHTS assay for environmental chemicals that activate the Aryl hydrocarbon Receptor (AhR) signaling pathway (AID 651777); conditions: 1A2-DRE human hepatoma cells, luciferase, 24 h; activation: hits give high values; further: nearly all actives have a fitted effect of over 15% in size; further: potency means the concentration at half of the fitted maximal effect; on activation: % of control where 0% means no effect
Summary of the method: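 AhR activation is scored as a rise in luciferase from a stable DRE–CYP1A2 promoter construct in human hepatoma cells. Treatment lasts 24 hr at 37 C; detection uses One-Glo after 30 min at room temperature.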

[2] = target: Peroxisome proliferator-activated receptor alpha (Homo sapiens) (UniProt Q07869); test: qHTS assay for small molecule agonists of the peroxisome proliferator-activated receptor alpha (PPARalpha) signaling pathway (AID 651778); conditions: PathHunter PPARalpha complementation, chemiluminescence, 6 h; max response: hits give high values; further: % of control where 0% means no effect
Sequence of Peroxisome proliferator-activated receptor alpha (Homo sapiens) (Q07869 whole entry, looked up): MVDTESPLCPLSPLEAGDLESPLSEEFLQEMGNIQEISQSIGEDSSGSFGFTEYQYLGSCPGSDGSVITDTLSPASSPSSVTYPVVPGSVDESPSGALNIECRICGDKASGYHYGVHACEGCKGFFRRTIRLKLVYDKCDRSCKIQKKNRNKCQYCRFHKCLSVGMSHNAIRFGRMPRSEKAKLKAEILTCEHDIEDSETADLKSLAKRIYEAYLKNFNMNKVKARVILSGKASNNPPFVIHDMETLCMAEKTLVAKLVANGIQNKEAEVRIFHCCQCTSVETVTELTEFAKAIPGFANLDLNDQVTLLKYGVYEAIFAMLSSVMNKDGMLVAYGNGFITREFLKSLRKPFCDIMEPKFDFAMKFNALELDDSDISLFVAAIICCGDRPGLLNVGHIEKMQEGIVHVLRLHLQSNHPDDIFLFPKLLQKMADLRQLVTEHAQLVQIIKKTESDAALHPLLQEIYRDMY
Summary of the method: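 Chemiluminescence from complemented enzyme reported PPARalpha activation in cells after 6 hr of compound treatment at 37 C. The detection reagent was incubated for 60 min at room temperature, and compounds were scored as agonists.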

[3] = target: Nuclear receptor ROR-gamma (Homo sapiens) (UniProt P51449); test: qHTS assay for small molecule antagonists of the retinoid-related orphan receptor gamma (ROR-gamma) signaling pathway (AID 651802); further: nearly all actives have a fitted effect of over 60% in size; further: potency means the concentration at half of the fitted maximal effect
Sequence of Nuclear receptor ROR-gamma (Homo sapiens) (P51449 whole entry, looked up): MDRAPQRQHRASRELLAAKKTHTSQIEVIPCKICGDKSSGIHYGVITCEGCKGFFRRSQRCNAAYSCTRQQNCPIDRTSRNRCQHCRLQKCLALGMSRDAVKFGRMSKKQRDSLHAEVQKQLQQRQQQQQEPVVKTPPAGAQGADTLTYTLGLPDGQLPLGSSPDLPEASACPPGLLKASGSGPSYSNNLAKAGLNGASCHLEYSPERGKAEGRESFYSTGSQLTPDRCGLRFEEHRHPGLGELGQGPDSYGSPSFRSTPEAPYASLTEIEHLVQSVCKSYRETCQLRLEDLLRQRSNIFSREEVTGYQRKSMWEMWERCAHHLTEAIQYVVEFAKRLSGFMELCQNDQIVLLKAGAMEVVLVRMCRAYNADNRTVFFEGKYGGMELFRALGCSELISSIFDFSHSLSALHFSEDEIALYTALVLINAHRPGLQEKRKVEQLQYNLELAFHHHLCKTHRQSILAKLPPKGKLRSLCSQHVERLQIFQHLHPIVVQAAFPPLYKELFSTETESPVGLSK
Summary of the method: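 Luminescence (One-Glo, 30 min RT) measured 16 h after compound addition and doxycycline induction at 37C. Reporter: RORE-luciferase under TET-inducible ROR-gamma in CHO cells.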

[4] = qHTS assay for small molecule agonists of the antioxidant response element (ARE) signaling pathway measured by Nrf2-dependant transcriptional activity (AID 720636; active means well fitted curve in the direction sought with a large enough effect in the repeat runs; an effect the other way counts as inactive or inconclusive;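 further: HepG2 cells with an ARE-driven luciferase reporter; % of control where 0% means no effect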)
Summary of the method: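 First, ARE-luc HepG2 cells attached for 6 hr at 37 C in 1% dialyzed FBS medium. Next, compound or DMSO was added and incubated 16 hr. Finally, ONE-Glo reagent was added and luminescence measured after 30 min.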

[5] = qHTS assay for small molecule antagonists of the retinoid-related orphan receptor gamma (ROR-gamma) signaling pathway - cell viability counter screen (AID 720652; active means well fitted curve in the direction sought with a large enough effect in the repeat runs; an effect the other way counts as inactive or inconclusive;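 further: compound exposure lasted 16 hr before ATP read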; further: potency means the concentration at half of the fitted maximal effect)
Summary of the method: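 Cytotoxicity counter screen: intracellular ATP (CellTiter-Glo luminescence) measured in the doxycycline-induced CHO RORE-luciferase reporter line after 16 hr compound exposure at 37 C, 5% CO2.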

[6] = qHTS assay for small molecule agonists of the antioxidant response element (ARE) signaling pathway measured by Nrf2-dependant transcriptional activity - cell viability counter screen (AID 720653; active means well fitted curve in the direction sought with a large enough effect in the repeat runs; an effect the other way counts as inactive or inconclusive; further: potency means the concentration at half of the fitted maximal effect; on max response: on the % scale 0 is the no-effect control and ±100 the full control effect); conditions: ARE-bla HepG2 viability, CellTiter-Glo ATP luminescence, 16 h; max response: hits give low values
Summary of the method: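 Cytotoxicity counter screen: intracellular ATP quantified by CellTiter-Glo luminescence in the same ARE-bla HepG2 plates, after 16 h compound exposure and a 2 h beta-lactamase substrate step.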

[7] = qHTS Assay for Identifying Gametocytocidal Compounds (AID 743244); further: potency means the concentration at half of the fitted maximal effect;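 on max response: on the % scale 0 is the no-effect control and ±100 the full control effect; actives lower the fluorescent signal which means gametocytes are killed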; conditions: P. falciparum 3D7 stage III-V gametocytes, alamarBlue, 72 h; max response: hits give low values
Summary of the method: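 Fluorescence at Ex 525/Em 598 nm, recorded 24 h after alamarBlue addition, reports residual metabolic activity of 3D7 gametocytes (stages III–V) following 72 h compound exposure at 37 °C, 5% CO2.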

[8] = qHTS assay for cell viability of HEK293 cells (AID 743288); conditions: ATP luminescence (CellTiter-Glo), 18 h; max response: hits give low values; further: nearly all actives have a fitted effect of over 50% in size; further: potency means the concentration at half of the fitted maximal effect; on max response: on the % scale 0 is the no-effect control and ±100 the full control effect
Summary of the method: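 After 18 h compound exposure at 37 C, parental HEK293 cells (2,000/well) are lysed with CellTiter-Glo and luminescence is read following 30 min at room temperature.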

[9] = qHTS assay for cell viability of the p53RE-bla HCT-116 cell line (AID 743292); further: nearly all actives have a fitted effect of over 55% in size; further: potency means the concentration at half of the fitted maximal effect
Summary of the method: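 Quantitative high-throughput format: compounds in DMSO were pinned onto p53RE-bla HCT-116 cells (4,000/well) and incubated 16 h at 37 C. Total intracellular ATP, read by CellTiter-Glo luminescence, reflects viable cell number.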

COc1ccc(C(c2ccc(OC)cc2)C(Cl)(Cl)Cl)cc1
inactive: activation [1] 1.39% and 11.4% and 6.25% | max response [2] 12.2% and 6.03% and 0.144% | Potency [4] | max response [6] 5.23% and -7.02% and -11.5% | max response [7] -11% | max response [8] -23.2% and -28.9% and -19.6% | Potency [9]
active: Potency [3] 26.6 µM | Potency [5] 66.8 µM and 42.2 µM

COc1nn(CSP(=S)(OC)OC)c(=O)s1
inactive: activation [1] -1.09% | max response [2] -1.93% | Potency [4] | max response [6] -11.6% | max response [7] 14.2% | max response [8] -26% | Potency [9]

O=[N+]([O-])c1c(Cl)c(Cl)cc(Cl)c1Cl
inactive: activation [1] 4.33% | max response [2] 0.293% | Potency [3] | Potency [4] | Potency [5] | max response [6] 0.0593% | max response [7] -14.2% | max response [8] -0.234% | Potency [9]

CCCCCCCCc1ccc(O)cc1
inactive: activation [1] 1.65% and 1.55% | max response [2] 18.3% and 5.8% | Potency [3] | max response [6] -0.124% and 0.446% | max response [7] -6.88% | max response [8] -15.8% and -26% | Potency [9]

CC(=O)[O][Hg][c]1ccccc1
active: Potency [3] 0.531 µM | Potency [5] 1.33 µM | Potency [6] 35.5 µM and 14.1 µM | Potency [7] 1.12 µM | Potency [8] 7.08 µM and 22.4 µM | Potency [9] 8.91 µM and 10 µM
inactive: activation [1] -9.33% and -11.2% | max response [2] -13.3% and -4.57% | Potency [4]

CCOCCOC(C)=O
inactive: activation [1] -0.221% | max response [2] 0.307% | Potency [3] | Potency [4] | Potency [5] | max response [6] 4.03% | max response [7] 4.31% | max response [8] -0.828% | Potency [9]

CC(C)(C)C(O)C(Oc1ccc(Cl)cc1)n1cncn1 (stereo not given)
inactive: activation [1] 5.62% | max response [2] -0.528% | Potency [4] | max response [6] -9.81% | max response [7] 12.8% | max response [8] -2.21% | Potency [9]

CCCCC(CC)COC(=O)c1ccccc1C(=O)OCC(CC)CCCC (stereo not given)
inactive: activation [1] -0.0838% and 0.859% | max response [2] -1.13% and 3.57% | Potency [4] | Potency [5] | max response [6] -8.88% and -12.5% | max response [7] 10.4% | max response [8] -14% and -11% | Potency [9]

C1CCC(NC2CCCCC2)CC1
inactive: activation [1] -1.28% and -0.443% and 0.0289% | max response [2] 0.749% and -0.258% and -1.01% | Potency [3] | Potency [4] | Potency [5] | max response [6] 1.26% and -8.57% and 6.08% | max response [7] 18.7% | max response [8] 4.88% and 5.5% and 0.405% | Potency [9]

CC(C)(O)C(=O)Nc1ccc([N+](=O)[O-])c(C(F)(F)F)c1
inactive: activation [1] -1.15% | max response [2] -1.76% | Potency [4] | Potency [5] | max response [6] -5.91% | max response [8] -8.24% | Potency [9]

O=C(O)COc1ccccc1
inactive: activation [1] 0.99% | max response [2] -1.23% | Potency [4] | Potency [5] | max response [6] -7.55% | max response [7] -2.31% | max response [8] -7.91% | Potency [9]

CC(C)Oc1cccc(NC(=O)c2ccccc2C(F)(F)F)c1
inactive: activation [1] 11.8% | max response [2] 3.69% | Potency [4] | max response [6] -3.23% | max response [7] 15.7% | max response [8] -13.1% | Potency [9]

Nc1ccccc1N
active: Potency [1] 39.8 µM

CCCCCCCCCCCCCCCC[N+](C)(C)C
inactive: activation [1] 0.975% and 0.339% | max response [2] 1.77% and -0.579% | Potency [4] | max response [6] -27.3% and -1.44% | max response [8] -5.85% | Potency [9]
active: Potency [7] 10 µM

CCOP(=O)(NC(C)C)Oc1ccc(SC)c(C)c1 (stereo not given)
inactive: activation [1] 4% and 2.89% | max response [2] 2.22% and -0.0211% | Potency [3] | Potency [4] | Potency [5] | max response [6] -14.8% and -8.95% | max response [7] 14.8% | max response [8] -28.9% and -13.9% | Potency [9]

CCCCCCCCCC(CC)c1ccc(S(=O)(=O)O)cc1 (stereo not given)
inactive: activation [1] -1.06% | max response [2] 1.36% | Potency [4] | max response [6] -0.0281% and -4.65% | max response [7] -5.24% and 45.2% | max response [8] -11.2% and -4.04% | Potency [9]

— PubChem BioAssay (NCATS)
